High-throughput results (PubChem BioAssay)
Rows were chosen to be rich in hits. Some 22% of all compounds tested hit in one or more screens of this group.
LmPK inhibitor = inhibitors of Leishmania mexicana pyruvate kinase. 290,000 tested, 0.37% active. purified LmPK, Kinase-Glo ATP luminescence, 1 h. Potency, µM (series often up to 57.5 µM), actives largely listed as inhibitors
Target sequence (Q27686 whole entry, looked up): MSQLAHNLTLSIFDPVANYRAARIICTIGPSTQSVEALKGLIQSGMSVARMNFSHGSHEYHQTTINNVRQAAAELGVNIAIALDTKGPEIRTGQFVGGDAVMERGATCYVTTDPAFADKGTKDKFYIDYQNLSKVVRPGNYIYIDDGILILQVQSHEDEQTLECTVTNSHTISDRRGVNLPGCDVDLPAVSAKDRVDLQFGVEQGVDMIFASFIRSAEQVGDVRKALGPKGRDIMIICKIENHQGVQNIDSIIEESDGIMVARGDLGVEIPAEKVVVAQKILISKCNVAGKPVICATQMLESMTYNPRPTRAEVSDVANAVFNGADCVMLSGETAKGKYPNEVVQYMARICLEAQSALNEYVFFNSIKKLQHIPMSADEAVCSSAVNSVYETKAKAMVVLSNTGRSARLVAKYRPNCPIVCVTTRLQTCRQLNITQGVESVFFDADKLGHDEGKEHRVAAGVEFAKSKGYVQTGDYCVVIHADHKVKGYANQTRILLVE
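Screened at intermediate enzyme activity to detect both inhibitors and activators: LmPK at 0.1 nM, with a 0.5 nM enzyme column as activation reference. PEP 0.5 mM, ADP 0.1 mM; ATP detected by luminescence after 1 h.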
Pf growth 48h = inhibits P. falciparum growth in the first generation, 48 h; P. falciparum luciferase growth in erythrocytes, 48 h; 310,000 tested, 5.9% active; AID 504832; Potency, µM (series often up to 28.7 µM), hits mostly inhibitors
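Luciferase-expressing P. falciparum in infected erythrocytes (2% hematocrit, 0.1% parasitemia final) in RPMI 1640/0.5% Albumax were exposed to compound for 48 hours at 37 C, 5% CO2; growth read as luminescence.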
CHX counter = counter-screen for Shiga toxin inhibitors: cycloheximide protein synthesis inhibition; cell reporter, cycloheximide protein synthesis inhibition counterscreen; max response, %; 300,000 tested, 12% active; AID 2314; in the data active means max response mostly above about 13%, no sharp cut-off; inactive means mostly below about 14%; further: read at 38.3 µM for the half of the compounds with a filed dose
Shiga toxin inh = Shiga toxin inhibition; Vero cells, Shiga toxin protein synthesis inhibition reporter; inhibition, % at 38.7 µM; 290,000 tested, 9.2% active; in the data active means inhibition mostly above about 28%, no sharp cut-off; inactive means mostly below about 43%
Pf growth 96h = P. falciparum growth inhibition at 96 hours. P. falciparum luciferase reporter growth, 96 h. Potency, µM (top dose mostly 28.7 µM), hits mostly inhibitors. 320,000 tested, 6.9% active
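Plates of compound plus infected erythrocytes (2% hematocrit, 0.05% parasitemia final) incubate 96 hours, 37 C, 5% CO2. Detection reagent added; reduced luminescence from the parasites' luciferase reporter flags inhibition.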
Each line names hits and unclear results; the compound was inactive in the other large screens. Unless noted, the call rests on the fitted dose curve; in most records, active means well fitted inhibition curve with a large enough effect; inconclusive means small, poorly fitted or top-dose-only effect, or another doubt; inactive means no such curve, though single readings can be large or run the other way.

CCC1(CC)N=C(c2ccccc2)C(=S)N1	Pf growth 48h inconclusive, Pf growth 96h inconclusive
CN(C)c1cccc(C(=O)Nc2cccc(S(=O)(=O)NC3=NCCC3)c2)c1	CHX counter 33, Shiga toxin inh 70
O=C(c1cc(Cl)nc2ccccc12)N1CCCCC1	Pf growth 48h inconclusive
OC1COC(O)C(O)C1O (stereo not given)	none (no result: LmPK inhibitor, CHX counter, Shiga toxin inh)
COc1ccc(S(=O)(=O)c2ccc(O)cc2)cc1	none (no result: Pf growth 48h)
Cc1ccc(-c2cc3nc(-c4ccccc4)cc(N4CCOCC4)n3n2)cc1	Pf growth 48h inconclusive, CHX counter 23.2
CC(C)(C)CC(=O)NC(=S)NCCc1ccccc1	CHX counter 30, Pf growth 96h 12µM
CCC(C)[C@H]1CN=C(N)N1CCc1cc(C(F)(F)F)cc(C(F)(F)F)c1 (stereo not given in full)	Pf growth 48h 4.7µM, Pf growth 96h 2.1µM
CC(=O)NC12CC3CC(C1)CC(C(=O)N1CCN(S(=O)(=O)c4ccc(C(C)C)cc4)CC1)(C3)C2	Pf growth 96h 12µM (no result: LmPK inhibitor, CHX counter, Shiga toxin inh)
Cc1cc(NC(=O)c2cc(-c3ccc(C)c(C)c3)nc3ccccc23)no1	Pf growth 48h 0.83µM, Shiga toxin inh 20, Pf growth 96h 0.74µM
Cc1cccc(C)c1NC(=S)N(C)CCc1ccccn1	none
CC(=O)c1ccc(OCc2cc(C(=O)N3CCCCCCC3)no2)cc1	CHX counter 57.3, Shiga toxin inh 56.9, Pf growth 96h 13.1µM
CCc1ccc(C(=O)/C=C2\Sc3ccccc3NC2=O)cc1	CHX counter 50.3, Shiga toxin inh 88.2
O=C(CSc1nc2ccccc2o1)N/N=C/c1ccc(O)c(O)c1	CHX counter 22.4, Shiga toxin inh 31.1
COc1ccccc1CNS(=O)(=O)c1ccc2c(c1)N(C(C)=O)CCO2	none
COc1ccccc1CN1C[C@@H]2C[C@@H](c3cccc(C)c3)N3CCC[C@@]23C1=O	Pf growth 48h inconclusive, Pf growth 96h 10µM
Cc1nn(Cc2ccc(Cl)cc2)c(C)c1NC(=O)CCCn1nc([N+](=O)[O-])c(Cl)c1C	Pf growth 48h inconclusive, Pf growth 96h inconclusive
O=C(COC(=O)C1CC1)NCc1ccccc1Cl	CHX counter 16 (no result: Pf growth 96h)
O=C(c1ccc2c(c1)N(Cc1ccccc1)CCS2)N1CCOCC1	none
Fc1ccccc1Cn1nnc(-c2ccc3c(c2)OCO3)n1	CHX counter 43, Shiga toxin inh 88 (no result: Pf growth 48h)
CCOc1cc(C(=O)N2CCC(CC3CC(c4ccc(Cl)cc4)=NO3)(C(=O)NCC3CCCCC3)CC2)cc(OCC)c1OCC (stereo not given)	Pf growth 48h 0.29µM, Pf growth 96h 0.23µM
CN(C)/C=N/c1ncnc2c1cnn2-c1ccc(C(F)(F)F)cn1	CHX counter 41.5, Shiga toxin inh 76.6
COc1cc(C2CC(=O)Oc3cc(C)c(Br)c(C)c32)cc(OC)c1OC (stereo not given)	none (no result: LmPK inhibitor, Pf growth 48h, Pf growth 96h)
CCOC(=O)c1sc(NC(=O)c2ccc(S(=O)(=O)N(C)C)cc2)nc1C	Pf growth 48h inconclusive (no result: Pf growth 96h)
O=c1c2ccccc2nnn1-c1ccc(Br)cc1	CHX counter 43.8, Shiga toxin inh 96.7
Nc1ccc2nc(Cc3ccccc3)[nH]c2c1	Pf growth 48h 9.3µM, Pf growth 96h 10µM
Cc1cc(/C=C2/NC(=O)N(c3ccccc3)C2=O)c(C)n1-c1cccnc1	CHX counter 59.3, Shiga toxin inh 90.6, Pf growth 96h inconclusive
Cc1cccc(C)c1OCc1cc(C(=O)NCC2COCCO2)no1 (stereo not given)	none
COCCn1c(SC(C)C(=O)NC2CCCCC2C)nc2ccccc2c1=O (stereo not given)	none (no result: LmPK inhibitor, CHX counter, Shiga toxin inh)
CN(CC(=O)Nc1cccc(F)c1)C(=O)c1ccccc1Sc1ccccc1C#N	Pf growth 96h inconclusive (no result: LmPK inhibitor, CHX counter, Shiga toxin inh)
Cc1ccc(-n2c(-c3ccccc3)c[n+]3c2CCc2ccccc2-3)c(C)c1	Pf growth 48h 0.93µM
CCOc1ccc(-c2nc(CCl)cs2)cc1OC	CHX counter 17
Cc1cc2[nH]c(=O)cc(-c3ccccc3)n2n1	CHX counter 16.6
COc1ccccc1-c1nnc(SCC(=O)N2CCCCC2)o1	CHX counter 23, Pf growth 96h inconclusive
COc1ccc(NC(=O)c2cccc(-n3c(C)ccc3C)c2)c(OC)c1	Pf growth 48h inconclusive, Pf growth 96h inconclusive
CSc1ccccc1C(=O)N(C)C(c1ccccc1)c1ccccc1	Pf growth 48h inconclusive, Pf growth 96h 10.4µM
FC(F)(F)c1ccc(-n2ccnc2)nc1	none
Cc1ccc2oc(-c3cc(NC(=O)c4ncn[nH]4)ccc3O)nc2c1	Pf growth 96h inconclusive
COC(=O)/C=C/c1cccc(N(Cc2ccc(-c3ccc(N(C)C)cc3)cc2)C(=O)C2CCCCC2)c1	none (no result: LmPK inhibitor, Pf growth 48h, Pf growth 96h)
CC(C)(C)C(=O)Nc1ccc(C(=O)Nc2cc(NC(=O)c3ccc(NC(=O)C(C)(C)C)cc3)cc(C(=O)O)c2)cc1	Pf growth 48h inconclusive, CHX counter 19
CC(C)(C)c1ccc(C(=O)NC(=S)NCC2CCCO2)cc1 (stereo not given)	Pf growth 48h inconclusive, CHX counter 17, Shiga toxin inh 148
Cc1ccc(S(=O)(=O)N(CCCO)CC(O)CON=C2c3ccccc3-c3ccccc32)cc1 (stereo not given)	Pf growth 48h inconclusive, Pf growth 96h 9.28µM
O=C(Nc1ccc(F)cc1)c1sccc1SCc1cccc(C(F)(F)F)c1	Pf growth 48h 9.28µM, Pf growth 96h inconclusive
COc1cc(NC(=O)CSc2nnc(-c3ccncc3)o2)cc(OC)c1OC	Pf growth 96h inconclusive
CCC(=O)c1ccc(OCC(=O)NC2(C#N)CCCCC2)cc1	none
CC(C)c1ccc2oc(=O)cc(CN3CCN(c4ccccc4)CC3)c2c1	Pf growth 48h 13.1µM, Pf growth 96h inconclusive
CS(=O)(=O)N(CC(=O)N1CCN(Cc2ccccc2)CC1)c1cccc([N+](=O)[O-])c1	Pf growth 48h inconclusive, Pf growth 96h 2.94µM
CCCN(CCC)c1nc(-c2ccccn2)nc2ccccc12	Pf growth 48h 0.828µM, Pf growth 96h 0.329µM
CC(NC(=O)Cc1ccc(S(=O)(=O)N2CCCCC2)cc1)c1ccccc1 (stereo not given)	Pf growth 48h 12µM, Pf growth 96h 8.3µM (no result: LmPK inhibitor, CHX counter, Shiga toxin inh)
O=C(CN1CCSC1=NCc1ccccc1)c1ccccc1	none
COc1ccccc1C(=O)C1CCCN(C(=O)c2ccccc2C(C)=O)C1 (stereo not given)	CHX counter 32.7, Shiga toxin inh 48.7
Cc1ccc(NC(=O)c2cc(-c3cc(C)c(C)cc3O)n[nH]2)cc1C	Pf growth 48h 2.1µM, CHX counter 15, Pf growth 96h 2.6µM
COc1ccccc1C(=O)Nc1ccc(CN2CCCCC2)cc1	CHX counter 11.2
COc1cccc(CNC(=O)c2ccc(C(=O)NCc3cccc(OC)c3)cc2)c1	none
Cc1cc(NC(=O)c2cc(-c3ccccn3)nc3ccccc23)no1	none (no result: Pf growth 48h)
CN(C)/C=C/C(=O)c1cccc(Oc2ncccn2)c1	none
Cc1ccc(NC(=O)CCC(=O)N2CCC(C)CC2)c([N+](=O)[O-])c1	none
CN1CCN(Cn2cc(/C=C/C(=O)c3ccccc3)c3ccccc32)CC1	CHX counter 33, Shiga toxin inh 61 (no result: Pf growth 96h)
